Laboratory results as given in PubChem BioAssay AID1159580 (chemical genetic matrix, 2015).
The campaign covered roughly 5,500 compounds. About 2,000 (36%) were called active. Roughly 18% stayed inconclusive and do not appear here. No stated cut-off is given here; in the data, active means normalized growth mostly below about 0.91 (no sharp cut-off); inconclusive means no clear call, values can overlap the other calls; inactive means mostly above about 0.92. The list shows a part of the results.

Test: chemical genetic growth profiling, strain panel (AID 1159580);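 further: tested at 20 µM; growth read once vehicle control cultures reached saturation at 30 °C; 1 = growth at the plate median or of vehicle wells; lower values mean less growth of the strain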
Conditions: growth OD

Measured: normalized growth

CCC1(c2ccccc2)C(=O)NCNC1=O
inactive: S. cerevisiae deletion strains, locus YJR075W, strain HOC1, active compounds read low 1.01 | S. cerevisiae deletion strains, locus YKL009W, strain mrt4, active compounds read low 0.998 | S. cerevisiae deletion strains, locus YKL068W, active compounds read low 0.997 | S. cerevisiae deletion strains, locus YKL085W, strain MDH1 (second series), active compounds read low 0.996 | S. cerevisiae deletion strains, locus YKL085W, strain MDH1, active compounds read low 0.996 | S. cerevisiae deletion strains, locus YKL160W, strain elf1, active compounds read low 1.02 | S. cerevisiae deletion strains, locus YKL190W, strain CNB1, active compounds read low 1.01 | S. cerevisiae deletion strains, locus YKR001C, strain vps1, active compounds read low 0.995 | S. cerevisiae deletion strains, locus YKR026C, strain gcn3, active compounds read low 0.978 | S. cerevisiae deletion strains, locus YKR091W, strain srl3, active compounds read low 0.999 | S. cerevisiae deletion strains, locus YLL001W, strain dnm1, active compounds read low 1.02 | S. cerevisiae deletion strains, locus YLL026W, active compounds read low 1 | S. cerevisiae deletion strains, locus YLL041C, strain sdh2, active compounds read low 1.01 | S. cerevisiae deletion strains, locus YLR027C, strain aat2, active compounds read low 1.01 | S. cerevisiae deletion strains, locus YLR039C, strain RIC1, active compounds read low 0.971 | S. cerevisiae deletion strains, locus YLR058C, strain SHM2, active compounds read low 1.01 | S. cerevisiae deletion strains, locus YLR102C, strain apc9, active compounds read low 0.996 | S. cerevisiae deletion strains, locus YLR113W, strain HOG1, active compounds read low 0.993 | S. cerevisiae deletion strains, locus YLR221C, strain rsa3, active compounds read low 1.01 | S. cerevisiae deletion strains, locus YLR258W, strain gsy2, active compounds read low 1.01 | S. cerevisiae deletion strains, locus YLR262C, strain YPT6 (second series), active compounds read low 1.03 | S. cerevisiae deletion strains, locus YLR262C, strain YPT6, active compounds read low 0.995 | S. cerevisiae deletion strains, locus YLR268W, strain sec22, active compounds read low 0.981 | S. cerevisiae deletion strains, locus YLR320W, strain mms22, active compounds read low 1.02 | S. cerevisiae deletion strains, locus YLR330W, strain CHS5, active compounds read low 1.01 | S. cerevisiae deletion strains, locus YLR342W, strain FKS1 (second series), active compounds read low 1.01 | S. cerevisiae deletion strains, locus YLR342W, strain FKS1, active compounds read low 1.03 | S. cerevisiae deletion strains, locus YLR357W, strain rsc2, active compounds read low 1.02 | S. cerevisiae deletion strains, locus YLR370C, strain arc18, active compounds read low 1.01 | S. cerevisiae deletion strains, locus YLR371W, strain rom2, active compounds read low 1 | S. cerevisiae deletion strains, locus YLR384C, strain iki3, active compounds read low 1.01 | S. cerevisiae deletion strains, locus YLR418C, strain cdc73, active compounds read low 0.992 | S. cerevisiae deletion strains, locus YML016C, strain PPZ1, active compounds read low 1 | S. cerevisiae deletion strains, locus YML032C, strain rad52, active compounds read low 0.992 | S. cerevisiae deletion strains, locus YML120C, strain ndi1, active compounds read low 1.01 | S. cerevisiae deletion strains, locus YML124C, strain tub3, active compounds read low 0.995 | S. cerevisiae deletion strains, locus YMR058W, strain fet3, active compounds read low 0.995 | S. cerevisiae deletion strains, locus YMR078C, strain ctf18, active compounds read low 1 | S. cerevisiae deletion strains, locus YMR125W, strain sto1, active compounds read low 0.979 | S. cerevisiae deletion strains, locus YMR129W, active compounds read low 0.99 | S. cerevisiae deletion strains, locus YMR205C, strain PFK2, active compounds read low 1.02 | S. cerevisiae deletion strains, locus YMR223W, strain ubp8, active compounds read low 0.995 | S. cerevisiae deletion strains, locus YMR231W, strain pep5, active compounds read low 1.01 | S. cerevisiae deletion strains, locus YMR263W, strain SAP30, active compounds read low 0.982 | S. cerevisiae deletion strains, locus YMR307W, strain GAS1, active compounds read low 0.998 | S. cerevisiae deletion strains, locus YNL067W, strain RPL9B, active compounds read low 1.01 | S. cerevisiae deletion strains, locus YNL071W, strain lat1, active compounds read low 1 | S. cerevisiae deletion strains, locus YNL128W, strain TEP1, active compounds read low 1.02 | S. cerevisiae deletion strains, locus YNL153C, strain GIM3, active compounds read low 1.13 | S. cerevisiae deletion strains, locus YNL175C, strain NOP13, active compounds read low 0.997 | S. cerevisiae deletion strains, locus YNL183C, strain NPR1, active compounds read low 0.975 | S. cerevisiae deletion strains, locus YNL197C, strain WHI3, active compounds read low 0.976 | S. cerevisiae deletion strains, locus YNL209W, strain ssb2, active compounds read low 1.01 | S. cerevisiae deletion strains, locus YNL224C, strain SQS1, active compounds read low 1 | S. cerevisiae deletion strains, locus YNL233W, strain BNI4, active compounds read low 1 | S. cerevisiae deletion strains, locus YNL248C, strain rpa49, active compounds read low 1.01 | S. cerevisiae deletion strains, locus YNL250W, strain rad50, active compounds read low 0.998 | S. cerevisiae deletion strains, locus YNL271C, strain bni1, active compounds read low 0.993 | S. cerevisiae deletion strains, locus YNL298W, strain CLA4, active compounds read low 1.01 | S. cerevisiae deletion strains, locus YNL307C, strain MCK1, active compounds read low 0.995 | S. cerevisiae deletion strains, locus YNL322C, strain KRE1 (second series), active compounds read low 1.01 | S. cerevisiae deletion strains, locus YNL322C, strain KRE1, active compounds read low 1 | S. cerevisiae deletion strains, locus YNR049C, strain mso1, active compounds read low 1 | S. cerevisiae deletion strains, locus YNR052C, strain pop2, active compounds read low 0.998 | S. cerevisiae deletion strains, locus YOL006C, strain TOP1, active compounds read low 0.989 | S. cerevisiae deletion strains, locus YOL012C, strain htz1 0.947 | S. cerevisiae deletion strains, locus YOL147C, strain pex11, active compounds read low 0.988 | S. cerevisiae deletion strains, locus YOR001W, strain rrp6, active compounds read low 0.981 | S. cerevisiae deletion strains, locus YOR061W, strain CKA2, active compounds read low 1 | S. cerevisiae deletion strains, locus YOR069W, strain VPS5, active compounds read low 1.01 | S. cerevisiae deletion strains, locus YOR070C, strain gyp1, active compounds read low 1.01 | S. cerevisiae deletion strains, locus YOR080W, strain dia2, active compounds read low 1.01 | S. cerevisiae deletion strains, locus YOR083W, strain WHI5 (second series), active compounds read low 1 | S. cerevisiae deletion strains, locus YOR083W, strain WHI5, active compounds read low 1.02 | S. cerevisiae deletion strains, locus YOR106W, strain vam3, active compounds read low 1.01 | S. cerevisiae deletion strains, locus YOR136W, strain idh2, active compounds read low 1 | S. cerevisiae deletion strains, locus YOR144C, strain elg1, active compounds read low 0.992 | S. cerevisiae deletion strains, locus YOR184W, strain ser1, active compounds read low 1.01 | S. cerevisiae deletion strains, locus YOR231W, strain MKK1, active compounds read low 1 | S. cerevisiae deletion strains, locus YOR265W, strain rbl2, active compounds read low 1 | S. cerevisiae deletion strains, locus YOR270C, strain vph1, active compounds read low 1.02 | S. cerevisiae deletion strains, locus YOR290C, strain snf2, active compounds read low 1.01 | S. cerevisiae deletion strains, locus YOR316C, strain cot1, active compounds read low 0.996 | S. cerevisiae deletion strains, locus YPL051W, strain arl3, active compounds read low 1.01 | S. cerevisiae deletion strains, locus YPL055C, strain LGE1, active compounds read low 1.01 | S. cerevisiae deletion strains, locus YPL078C, strain atp4, active compounds read low 0.994 | S. cerevisiae deletion strains, locus YPL106C, strain sse1, active compounds read low 1.01 | S. cerevisiae deletion strains, locus YPL240C, strain hsp82, active compounds read low 0.992 | S. cerevisiae deletion strains, locus YPL241C, strain CIN2, active compounds read low 1.01 | S. cerevisiae deletion strains, locus YPL256C, strain CLN2, active compounds read low 1 | S. cerevisiae deletion strains, locus YPR119W, strain clb2, active compounds read low 0.996 | S. cerevisiae deletion strains, locus YPR141C, strain kar3, active compounds read low 0.989 | S. cerevisiae deletion strains, locus YPR163C, strain tif3, active compounds read low 0.994 | S. cerevisiae deletion strains, locus YPR167C, strain met16, active compounds read low 0.995 | S. cerevisiae deletion strains, strain wtn01, active compounds read low 0.991 | S. cerevisiae strains, strain wild type, active compounds read low 1.01
